# Reference: PubChem BioAssay AID372 (MTDP, 2006)
# About 770 (0.77%) of roughly 100,000 compounds were called active. Rule as the data show it: active = inhibition above about 50%; inactive = the rest. This excerpt belongs to a sample that is enriched for actives.
# Molecular target: Gag-Pol polyprotein (Human immunodeficiency virus type 1 group M subtype B (isolate HXB2)) (UniProt P04585)
# Assay: RNase H inhibition, HIV 1 Gag Pol polyprotein, FRET biochemical assay, screening (AID 372)
# Settings: HIV-1 RT RNase H, FRET RNA/DNA substrate fluorescence; at 10 µM; hits give high values
row,Compound,inhibition
1,COc1ccc(Br)cc1/C=C1\SC(N2CCOCC2)=NC1=O,52% (active)
2,COC(=O)C1=C(C(=O)OC)SC2(S1)C(c1ccccc1)=CSC(C(=O)OC)=C2C(=O)OC,54% (active)
3,NC(=O)c1c(N)sc2c1CCCCCCCCCC2,28% (inactive)
4,N=C1S/C(=C\c2cc3c(cc2[N+](=O)[O-])OCO3)C(=O)N1c1ccc(F)cc1,55% (active)
5,COc1ccc(-c2nc3cc(NC(=S)NC(=O)c4ccccc4Cl)ccc3o2)cc1Cl,45% (inactive)
6,COc1ccc2ccccc2c1C=Nc1ccc(C)cc1O,27% (inactive)
7,Cc1ccc(NCCCC(=O)N/N=C/c2cccs2)cc1,12% (inactive)
8,Cc1ccc(/C=C2\SC(=S)N(CCCC(=O)NCCc3ccccc3)C2=O)cc1,57% (active)
9,O=C1NC(=S)NC(=O)C1=Cc1cccn1-c1ccc(Cl)cc1,11% (inactive)
10,Cc1ccc(C(=O)NCc2ccco2)cc1,0% (inactive)
11,CCOC(=O)C1=C(C)N=c2s/c(=C\c3ccc(-c4ccc(OC)cc4[N+](=O)[O-])o3)c(=O)n2C1c1ccc(OC)cc1 (stereo not given),0% (inactive)
12,CC(=O)Nc1ccc2c(c1)C(=O)OC2(c1ccc(N(C)C)cc1)c1ccc(N(C)C)cc1,17% (inactive)
13,Cc1ccc(C(=O)NC(=S)Nc2c(C)cccc2C)cc1,53% (active)
14,CCc1ccc(N2C(=O)/C(=C/c3ccc(I)o3)C(=O)NC2=S)cc1,97% (active)
15,Cc1sc(NS(=O)(=O)c2ccc([N+](=O)[O-])cc2)nc1-c1ccc(Br)cc1,12% (inactive)
16,CC(=O)Nc1cc(C(N)=O)c(Cl)cc1Cl,1% (inactive)
17,C=CCN1C(=O)/C(=C\c2ccc(OCc3ccccc3C)c(OC)c2)SC1=S,16% (inactive)
18,Cc1cc(Cl)ccc1OC(=O)c1ccc(Br)cc1,34% (inactive)
19,O=C1N=c2ccc(Cl)cc2=C1c1sc(=O)n(-c2ccccc2)c1O,42% (inactive)
20,O=C1c2ccc(-c3nc4ccccc4c(=O)o3)cc2C(=O)N1c1cccc(I)c1,0% (inactive)
21,C/C(=N\NC(=O)c1cc(C2CC2)[nH]n1)c1ccc(C)cc1,8% (inactive)
22,COc1ccc(/C=C\C(=O)c2c(-c3ccccc3)c3cc(C)ccc3[nH]c2=O)cc1OC,18% (inactive)
23,Cc1cccc(-n2c(C)cc(/C=N/NC(N)=S)c2C)c1,56% (active)
24,O=C(N/N=C/c1ccc(Cl)c([N+](=O)[O-])c1)c1ccccn1,11% (inactive)
25,COc1cc([N+](=O)[O-])ccc1-c1ccc(/C=C2\C(=O)N(c3ccc(C(=O)O)cc3)N=C2C)o1,26% (inactive)
26,Cc1ccc(N(Cc2ccc(C(=O)N/N=C/c3cc(Br)c(C)o3)cc2)S(C)(=O)=O)cc1C,19% (inactive)
27,O=C(COc1ccccc1[N+](=O)[O-])Nc1ccc2oc(-c3cc(Br)ccc3Cl)nc2c1,49% (inactive)

row,Compound,inhibition
1,CCOC(=O)N(Cc1ccccc1)C(C(=O)O)C(C(=O)O)N(Cc1ccccc1)C(=O)OCC (stereo not given),0% (inactive)
2,Cc1ccc(OCCCNC(C)(C)C)c(C(C)(C)C)c1,62% (active)
3,Cc1ccc(-c2cc(=O)c3cc(C)ccc3o2)cc1,11% (inactive)
4,CC(=O)n1ccc(C(=O)Nc2ccc(Cl)c(Cl)c2)n1,2% (inactive)
5,C#CCSc1nncn1C(=O)/C=C/c1ccco1,19% (inactive)
6,COC(=O)c1c(NC(=O)c2ccccc2C)sc2c1CCC(C)C2 (stereo not given),12% (inactive)
7,N#Cc1c(-c2ccc(Br)cc2)cc(-c2ccc3c(c2)OCO3)c(C#N)c1N,48% (inactive)
8,COc1ccc(S(=O)(=O)N(CC(=O)NCc2ccccc2)Cc2ccccc2)cc1,10% (inactive)
9,COc1ccc(C(=O)COC(=O)c2ccc(N3C(=O)C4C5C=CC(C6CC56)C4C3=O)cc2)cc1 (stereo not given),9% (inactive)
10,COc1cccc(OCCOc2ccccc2/C=C2/SC(=S)NC2=O)c1,22% (inactive)
11,CC(C)c1ccc(/C=C/C(=O)Nn2cnnc2)cc1,0% (inactive)
12,COc1ccc(C(=O)NC(=S)Nc2ccc3ccccc3c2)cc1OC,17% (inactive)
13,O=C1/C(=C/c2ccc(F)cc2)SC(=S)N1c1ccc(F)cc1,17% (inactive)
14,COC(=O)C1CN(S(=O)(=O)c2ccccc2)CCN1S(=O)(=O)c1ccccc1 (stereo not given),2% (inactive)
15,COc1ccc(OC)c(NC(=O)C(=O)NCc2ccncc2)c1,26% (inactive)
16,NC1=NC(=O)/C(=C/c2ccc(OS(=O)(=O)c3cccc([N+](=O)[O-])c3)cc2)S1,25% (inactive)
17,O=C(NC(=S)Nc1cc([N+](=O)[O-])ccc1Cl)c1cccc(Cl)c1,45% (inactive)
18,COC(=O)c1ccc(COc2ccc3c(c2)oc(=O)c2ccccc23)cc1,48% (inactive)
19,C=CCNc1nc(-c2ccc(Cl)cc2)nc2ccccc12,8% (inactive)
20,CCOC(=O)c1c(NC(=O)c2ccc(S(=O)(=O)N3CCCCCC3)cc2)sc2c1CCC2,6% (inactive)
21,CC(=O)N1CCN(c2ccc(NC(=O)c3ccc(-c4ccccc4)cc3)cc2)CC1,5% (inactive)
22,COc1ccc(N=C(C)c2cc(Cl)ccc2O)cc1,31% (inactive)
23,CCN1C(=O)/C(=C\c2cc(Cl)ccc2O)SC1=S,16% (inactive)
24,CSCCNS(=O)(=O)c1ccc(C)c([N+](=O)[O-])c1,0% (inactive)
25,Cc1cc(Cl)ccc1OC(=O)c1ccc(Cl)cc1,51% (active)
26,N#C/C(=C/c1ccc(OCc2ccc(C(=O)O)cc2)cc1)C(=O)Nc1ccccc1,0% (inactive)
27,Cc1ccc(C)n1-c1cc(C(=O)O)cc(C(=O)O)c1,2% (inactive)

row,Compound,inhibition
1,O=C(COC(=O)c1cc(-c2ccccc2)nc2ccc(Cl)cc12)c1ccc([N+](=O)[O-])cc1,4% (inactive)
2,Nc1c2c(cc3ccccc13)C(=O)c1ccccc1C2=O,46% (inactive)
3,O=C1/C(=C\c2ccc(-c3ccc([N+](=O)[O-])cc3)o2)SC(=S)N1c1ccc(O)cc1,52% (active)
4,O=C(Nc1cnc2ccccc2c1)C1COc2ccccc2O1 (stereo not given),3% (inactive)
5,CCOc1cc(/C=C2/C(=O)NN(c3ccc(I)cc3)C2=O)ccc1O,11% (inactive)
6,CC1=C(C(=O)OCCc2ccccc2)C(c2ccccc2Br)C2=C(CC(c3ccccc3)CC2=O)N1 (stereo not given),26% (inactive)
7,Cc1sc(NC(=O)C2C3C=CC(C3)C2C(=O)O)c(C(N)=O)c1C (stereo not given),6% (inactive)
8,CC(=O)C1(C)CC(C#N)(C#N)C(C#N)=C1N (stereo not given),0% (inactive)
9,Cc1ccc2nc(-c3ccc(NC(=O)Cc4ccc(Cl)cc4)cc3)sc2c1,24% (inactive)
10,O=C1/C(=C/c2ccc(-c3ccc(Cl)cc3C(=O)O)o2)Sc2ccccc21,21% (inactive)
11,CCN1C(=O)c2cccc3c(NC(=O)c4cc([N+](=O)[O-])ccc4Cl)ccc1c23,5% (inactive)
12,Brc1ccc(-c2nc(-c3ccccc3)c(-c3ccc(Br)cc3)[nH]2)cc1,17% (inactive)
13,CC1=NN(c2nc(-c3ccc(F)cc3)cs2)C(=O)/C1=C\c1ccc2c(c1)OCO2,58% (active)
14,CCC1CCc2c(sc(NC(=O)c3ccc([N+](=O)[O-])cc3Cl)c2C(=O)OC)C1 (stereo not given),0% (inactive)
15,O=C1NC(=O)N(Cc2ccco2)C(=O)/C1=C\c1ccc(-c2ccc(Br)cc2)o1,53% (active)
16,O=c1[nH]c(-c2ccncc2)nc2ccccc12,68% (active)
17,Nc1ccc(-c2nc3ccccc3[nH]2)c(N)c1,4% (inactive)
18,CC(C)(C)c1cc(CCC(=O)NCCNC(=O)C(=O)NCCNC(=O)CCc2cc(C(C)(C)C)c(O)c(C(C)(C)C)c2)cc(C(C)(C)C)c1O,55% (active)
19,CCOC(=O)C1=C(C)N=c2s/c(=C\c3ccc(-c4cc(C)c(C)c([N+](=O)[O-])c4)o3)c(=O)n2C1c1cc(OC)ccc1OC (stereo not given),13% (inactive)
20,O=C(Nc1ccc(N2CCOCC2)c(Cl)c1)c1cc([N+](=O)[O-])ccc1Cl,24% (inactive)
21,Cc1ccc(/C=C2\SC(=S)N(CCC(=O)Nc3ccc(Cl)cc3)C2=O)cc1,18% (inactive)
22,Cc1cccc2c1[nH]c1nc(N/N=C\c3cccc(O)c3)nnc12,14% (inactive)
23,CN1C(=O)C(=C/C=C/c2ccco2)C(=O)N(C)C1=S,16% (inactive)
24,Cc1ccc(S(=O)(=O)N(CC(O)CN(CC(C)C)CC(C)C)c2cccc(C)c2)cc1 (stereo not given),9% (inactive)
25,Cc1ccc(S(=O)(=O)Oc2ccc(/C=C3\SC(=S)NC3=O)cc2)cc1,29% (inactive)
26,COc1ccc(N2C(=O)/C(=C\c3ccc(O)c(O)c3)SC2=S)cc1,77% (active)
27,COc1cc(/C=C2\SC(N)=NC2=O)cc(Br)c1OC(=O)c1cccc2ccccc12,35% (inactive)

row,Compound,inhibition
1,O=C(COc1ccc(Br)cc1Cl)Nc1ccccc1F,51% (active)
2,Cc1ccc(S(=O)(=O)Oc2cccc(/C=C3\SC(=S)NC3=O)c2)cc1,53% (active)
3,O=C(Cc1ccc(Cl)cc1)Nc1ccc2oc(-c3cccc(Cl)c3)nc2c1,52% (active)
4,O=C(N/N=C/c1ccc(/C=N/NC(=O)c2ccc([N+](=O)[O-])cc2)cc1)c1ccc([N+](=O)[O-])cc1,0% (inactive)
5,O=C1NC(=Nc2cccc(Cl)c2Cl)S/C1=C\c1ccc(O)cc1,12% (inactive)
6,CC1(C)OC(=O)C(=Cc2ccc(I)o2)C(=O)O1,53% (active)
7,Cc1ccc(C)c(OCCOc2c(Cl)cc(Cl)cc2/C=C2\SC(=S)NC2=O)c1,33% (inactive)
8,COc1ccc(CSCC(=O)N/N=C/c2c(Cl)cccc2Cl)cc1,60% (active)
9,Cc1ccc([N+](=O)[O-])cc1NC(=O)C1CC1,0% (inactive)
10,O=C(NC(=S)Nc1ccc(Cl)cn1)c1cccc(F)c1,13% (inactive)
11,CCc1nnc(NC(=O)Nc2ccc(Cl)cc2)s1,10% (inactive)
12,CCSc1nc(-c2ccccc2)nc(C(Cl)Cl)n1,25% (inactive)
13,CCc1nnc(NC(=O)CCCOc2ccc(Cl)cc2Cl)s1,1% (inactive)
14,COc1ccc(C(=O)Nc2ccc(NC(=O)c3ccco3)c(OC)c2)cc1Cl,1% (inactive)
15,CCN(CC)C(=O)c1sc(NC(=O)C(C)(C)C)c(C(=O)OC)c1C,43% (inactive)
16,O=C1NC(=S)S/C1=C/c1cccc(OCc2ccccc2Cl)c1,42% (inactive)
17,Clc1cccc(OCCCCN2CCOCC2)c1Cl,55% (active)
18,CS(=O)(=O)N(CC(=O)N1CCCC1)c1cccc(Cl)c1,6% (inactive)
19,O=C(O)c1ccc(C(=O)Nc2ccc(I)cc2)c(C(=O)O)c1,9% (inactive)
20,Cc1cc(/C=C2/SC(=S)NC2=O)c(C)n1-c1ccccc1,19% (inactive)
21,C=CCN(CC=C)CCCCOc1cccc(C)c1,5% (inactive)
22,O=C(Nc1ccccc1)c1ccccc1C(=O)OCCCCCc1cccs1,1% (inactive)
23,COc1ccc(-c2csc(/C(C#N)=C\Nc3cccc(Cl)c3Cl)n2)cc1OC,51% (active)
24,COc1cc(/C=C2\C(=O)N(c3nc(-c4ccc(Cl)cc4)cs3)N=C2C)cc(OC)c1OC,45% (inactive)
